Data taken from PubChem BioAssay AID1159580 (chemical genetic matrix, 2015).
Values joined by “and” are separate entries in the source; they are usually repeats but may differ in a detail not shown here. Equal entries are not always repeated. The campaign covered roughly 5,500 compounds. About 2,000 (36%) were called active. Another 18% or so got no clear call; they are omitted. Cut-off read from the data, not from the text of the source: active = normalized growth mostly below about 0.91 (no sharp cut-off); inconclusive = no clear call, values can overlap the other calls; inactive = mostly above about 0.92. The list shows a part of the results.

Experiment: chemical genetic growth profiling, strain panel (AID 1159580);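 note: tested at 20 µM; growth read once vehicle control cultures reached saturation at 30 °C; 1 = growth at the plate median or of vehicle wells; lower values mean less growth of the strain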
Conditions: S. cerevisiae deletion strains, growth OD

Measured: normalized growth

CN(C)[C@@H]1C(=O)C(C(N)=O)=C(O)[C@@]2(O)C(=O)C3=C(O)c4c(O)ccc(Cl)c4[C@@](C)(O)[C@H]3C[C@@H]12
inactive: locus YAL013W, strain DEP1, hits give low values 1.01 | locus YAL021C, strain ccr4, hits give low values 0.956 | locus YAL026C, strain drs2, hits give low values 0.983 | locus YAL030W, strain snc1, hits give low values 0.981 | locus YBL061C, strain skt5, hits give low values 0.98 | locus YBR009C, strain hhf1, hits give low values 0.979 | locus YBR021W, strain FUR4, hits give low values 0.961 | locus YBR023C, strain chs3, hits give low values 0.993 | locus YBR171W, strain sec66, hits give low values 0.979 | locus YBR229C, strain ROT2, hits give low values 1.01 | locus YBR231C, strain swc5, hits give low values 0.986 | locus YBR279W, strain paf1, hits give low values 0.987 | locus YCL011C, strain gbp2, hits give low values 0.967 | locus YCL016C, strain dcc1, hits give low values 0.967 | locus YCL029C, strain bik1, hits give low values 1.02 | locus YCL069W, strain vba3, hits give low values 0.986 | locus YCR088W, strain abp1, hits give low values 0.988 | locus YDL005C, strain med2, hits give low values 0.985 | locus YDL035C, strain GPR1, hits give low values 0.976 | locus YDL040C, strain nat1, hits give low values 0.983 | locus YDL074C, strain BRE1, hits give low values 0.968 | locus YDL101C, strain DUN1, hits give low values 1 | locus YDL185W, strain tfp1, hits give low values 1.01 | locus YDL192W, strain arf1, hits give low values 0.97 | locus YDR001C, strain nth1, hits give low values 0.969 | locus YDR069C, strain doa4, hits give low values 0.947 | locus YDR101C, strain arx1, hits give low values 0.996 | locus YDR137W, strain rgp1, hits give low values 0.957 | locus YDR150W, strain NUM1, hits give low values 1 | locus YDR159W, strain sac3, hits give low values 0.968 | locus YDR162C, strain NBP2, hits give low values 1 | locus YDR195W, strain ref2 0.945 | locus YDR297W, strain sur2, hits give low values 0.991 | locus YDR318W, strain mcm21, hits give low values 1 | locus YDR334W, strain swr1, hits give low values 0.968 | locus YDR335W, strain msn5, hits give low values 0.98 | locus YDR388W, hits give low values 1.01 | locus YDR392W, strain spt3, hits give low values 0.895 | locus YDR502C, strain sam2, hits give low values 1.01 | locus YEL003W, strain gim4, hits give low values 0.973 | locus YEL037C, strain rad23, hits give low values 0.983 | locus YEL061C, strain CIN8 (second series), hits give low values 0.986 | locus YEL061C, strain CIN8, hits give low values 0.996 | locus YER015W, strain faa2, hits give low values 0.977 | locus YER016W, strain bim1, hits give low values 0.984 | locus YER110C, hits give low values 1.01 | locus YER111C, strain swi4, hits give low values 0.977 | locus YER155C, strain BEM2 (second series), hits give low values 0.95 | locus YER155C, strain BEM2, hits give low values 1.02 | locus YER167W, strain BCK2, hits give low values 1.01 | locus YFR010W, strain ubp6, hits give low values 0.972 | locus YGL078C, strain dbp3, hits give low values 0.994 | locus YGL086W, strain mad1, hits give low values 0.981 | locus YGL167C, strain pmr1, hits give low values 0.959 | locus YGL173C, strain kem1, hits give low values 0.985 | locus YGL227W, strain vid30, hits give low values 0.984 | locus YGL240W, strain doc1, hits give low values 0.982 | locus YGL248W, strain PDE1, hits give low values 0.942 | locus YGL253W, strain hxk2, hits give low values 0.974 | locus YGR078C, strain PAC10, hits give low values 0.976 | locus YGR135W, strain pre9, hits give low values 0.994 | locus YGR252W, strain gcn5, hits give low values 1 | locus YHR013C, strain ard1, hits give low values 0.98 | locus YHR027C, strain rpn1, hits give low values 0.981 | locus YHR030C, strain SLT2, hits give low values 1.01 and 1.03 | locus YHR079C, strain IRE1 (second series), hits give low values 1.01 | locus YHR079C, strain IRE1, hits give low values 1.1 | locus YHR094C, strain hxt1, hits give low values 1.01 | locus YHR129C, strain ARP1, hits give low values 0.99 | locus YHR142W, strain chs7, hits give low values 0.986 | locus YHR200W, strain rpn10, hits give low values 0.987 | locus YIL066C, strain RNR3, hits give low values 0.922 | locus YIL073C, strain SPO22, hits give low values 0.976 | locus YIL125W, strain kgd1, hits give low values 0.998 | locus YIR030C, strain dcg1, hits give low values 1.01 | locus YJL092W, strain hpr5, hits give low values 0.971 | locus YJL095W, strain BCK1 (second series), hits give low values 0.971 | locus YJL095W, strain BCK1, hits give low values 0.981 and 1.04 | locus YJL115W, strain asf1, hits give low values 0.96 | locus YJL129C, strain trk1, hits give low values 0.991 | locus YJL134W, strain LCB3, hits give low values 1.01 | locus YJL154C, strain vps35, hits give low values 0.973 | locus YJL164C, strain tpk1, hits give low values 0.961 | locus YJL166W, strain qcr8, hits give low values 0.97 | locus YJL168C, strain set2, hits give low values 1 | locus YJL187C, strain SWE1 (second series), hits give low values 0.988 | locus YJR043C, strain POL32, hits give low values 0.971 | locus YJR066W, strain TOR1, hits give low values 0.972 | locus YJR075W, strain HOC1, hits give low values 1 | locus YKL009W, strain mrt4, hits give low values 1.02 | locus YKL068W, hits give low values 1 | locus YKL085W, strain MDH1 (second series), hits give low values 1.01 | locus YKL085W, strain MDH1, hits give low values 1.01 | locus YKL160W, strain elf1, hits give low values 0.962 | locus YKR001C, strain vps1, hits give low values 0.978 | locus YKR026C, strain gcn3, hits give low values 0.975 | locus YKR091W, strain srl3, hits give low values 0.985 | locus YLL001W, strain dnm1, hits give low values 0.976 | locus YLL026W, hits give low values 0.987 | locus YLL041C, strain sdh2, hits give low values 0.97 | locus YLR027C, strain aat2, hits give low values 0.987 | locus YLR039C, strain RIC1, hits give low values 1.01 | locus YLR058C, strain SHM2, hits give low values 0.998 | locus YLR102C, strain apc9, hits give low values 1.02 | locus YLR113W, strain HOG1, hits give low values 1.05 | locus YLR221C, strain rsa3, hits give low values 0.987 | locus YLR258W, strain gsy2, hits give low values 0.975 | locus YLR262C, strain YPT6 (second series), hits give low values 1.01 | locus YLR262C, strain YPT6, hits give low values 1.03 | locus YLR268W, strain sec22, hits give low values 0.992 | locus YLR320W, strain mms22, hits give low values 0.996 | locus YLR330W, strain CHS5, hits give low values 0.999 | locus YLR342W, strain FKS1 (second series), hits give low values 0.848 | locus YLR342W, strain FKS1, hits give low values 0.989 | locus YLR357W, strain rsc2, hits give low values 0.938 | locus YLR370C, strain arc18, hits give low values 0.96 | locus YLR371W, strain rom2, hits give low values 0.983 | locus YLR384C, strain iki3, hits give low values 0.995 | locus YLR418C, strain cdc73, hits give low values 0.988 | locus YML016C, strain PPZ1, hits give low values 0.998 | locus YML032C, strain rad52, hits give low values 0.988 | locus YML120C, strain ndi1, hits give low values 0.97 | locus YML124C, strain tub3, hits give low values 1.01 | locus YMR058W, strain fet3, hits give low values 0.965 | locus YMR078C, strain ctf18, hits give low values 1 | locus YMR125W, strain sto1, hits give low values 0.944 | locus YMR129W, hits give low values 0.983 | locus YMR205C, strain PFK2, hits give low values 0.989 | locus YMR223W, strain ubp8, hits give low values 0.985 | locus YMR231W, strain pep5, hits give low values 0.99 | locus YMR307W, strain GAS1, hits give low values 0.956 | locus YNL067W, strain RPL9B, hits give low values 0.991 | locus YNL071W, strain lat1, hits give low values 0.989 | locus YNL183C, strain NPR1, hits give low values 0.982 | locus YNL209W, strain ssb2, hits give low values 0.99 | locus YNL233W, strain BNI4, hits give low values 0.974 | locus YNL248C, strain rpa49, hits give low values 0.993 | locus YNL250W, strain rad50, hits give low values 1.01 | locus YNL271C, strain bni1, hits give low values 1.01 | locus YNL298W, strain CLA4, hits give low values 1.03 | locus YNL307C, strain MCK1, hits give low values 1.01 | locus YNL322C, strain KRE1 (second series), hits give low values 0.983 | locus YNR049C, strain mso1, hits give low values 0.968 | locus YNR052C, strain pop2, hits give low values 0.997 | locus YOL006C, strain TOP1, hits give low values 0.768 | locus YOL012C, strain htz1 1.03 | locus YOL147C, strain pex11, hits give low values 1.02 | locus YOR001W, strain rrp6, hits give low values 0.978 | locus YOR061W, strain CKA2, hits give low values 0.988 | locus YOR069W, strain VPS5, hits give low values 1 | locus YOR070C, strain gyp1, hits give low values 0.98 | locus YOR080W, strain dia2, hits give low values 0.974 | locus YOR083W, strain WHI5, hits give low values 0.952 | locus YOR106W, strain vam3, hits give low values 0.929 | locus YOR136W, strain idh2, hits give low values 1.03 | locus YOR144C, strain elg1, hits give low values 1.01 | locus YOR184W, strain ser1, hits give low values 1.02 | locus YOR231W, strain MKK1, hits give low values 1.05 | locus YOR265W, strain rbl2, hits give low values 0.989 | locus YOR270C, strain vph1, hits give low values 0.991 | locus YOR290C, strain snf2, hits give low values 0.941 | locus YOR316C, strain cot1, hits give low values 1.01 | locus YPL051W, strain arl3, hits give low values 0.984 | locus YPL055C, strain LGE1, hits give low values 0.96 | locus YPL078C, strain atp4, hits give low values 0.958 | locus YPL106C, strain sse1, hits give low values 0.929 | locus YPL240C, strain hsp82, hits give low values 0.981 | locus YPL241C, strain CIN2, hits give low values 0.997 | locus YPL256C, strain CLN2, hits give low values 1.03 | locus YPR119W, strain clb2, hits give low values 1.02 | locus YPR141C, strain kar3, hits give low values 1.01 | locus YPR163C, strain tif3, hits give low values 0.995 | locus YPR167C, strain met16, hits give low values 1.01 | strain wtn01, hits give low values 0.979
